PubChem BioAssay (NCATS)
A number with no mark means an inactive call. Results filed as inconclusive are left out. Where a call stands in place of a potency, no number is given. The source made the active and inactive calls. The call rests on the fitted dose curve; in most records, active means well fitted curve in the direction sought with a large enough effect; inconclusive means small, poorly fitted or top-dose-only effect, or another doubt; inactive means no such curve, though single readings can be large; an effect the other way counts as inactive or inconclusive.

Experiments:
[1] = biological target: Glutathione peroxidase 1 (Homo sapiens) (UniProt P07203); assay: Primary qHTS Assay for Inhibitors of Recombinant Selenoprotein Glutathione Peroxidase 1 (GPX1) (AID 1845191); further: nearly all actives have a fitted effect of over 65% in size
Outline: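 GR-coupled readout: NADPH consumption tracked by fluorescence, ex 340/em 450 nm, at t=0 and after 15 min at RT. Final mix 10 nM GPX1, 1 mM GSH, 0.5 mM CHP, 0.5 mM NADPH, 100 nM GR, 0.01% BSA, following 30 min enzyme–compound preincubation.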

[2] = biological target: Phospholipid hydroperoxide glutathione peroxidase GPX4 (Homo sapiens) (UniProt P36969); assay: Primary qHTS Assay for Inhibitors of Recombinant Selenoprotein Glutathione Peroxidase 4 (GPX4) (AID 1845192); further: nearly all actives have a fitted effect of over 65% in size; on activity change, negative = inhibition: series mostly up to about 50 µM
Outline: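 Steps: GPX4 plus compound, 30 min RT; add GR/GSH/NADPH master mix; start with cumene hydroperoxide; read 340/450 nm fluorescence at 0 and 15 min. Finals were 200 nM GPX4, 1 mM GSH, 0.5 mM CHP, 0.5 mM NADPH, 100 nM GR.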

[3] = biological target: Luciferin 4-monooxygenase (Photinus pyralis) (UniProt P08659); assay: Primary firefly luciferase (FLuc) qHTS assay for identification of artifact compounds. (AID 1845220); further: nearly all actives have a fitted effect of over 60% in size; further: potency means the concentration at half of the fitted maximal effect; on activity change, negative = inhibition: series mostly up to about 54 µM
Outline: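 Titrated compounds were incubated 15 min at RT, protected from light, with luciferin and ATP at 10 uM; reaction started with 10 nM FLuc, luminescence imaged at 5 min, and concentration-response fitted by Hill equation.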

[4] = tested on: Nanoluciferase (engineered Oplophorus gracilirostris luciferase); assay: Primary Nanoluciferase (NLuc) qHTS assay for identification of artifact compounds. (AID 1845222);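 further: NLuc secreted into diluted conditioned medium of S16 cells; series mostly up to about 54 µM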
Outline: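 qHTS format, against NLuc in S16 cell-conditioned medium. Nano-Glo substrate 1:100 was added after 15 min at room temperature. Luminescence was taken after a further 5 min.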

[5] = Primary redox qHTS assay for identification of artifact compounds. (AID 1845223); further: potency means the concentration at half of the fitted maximal effect
Outline: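 Redox-cycling detection via DTT (250 uM final) oxidation coupled to Amplex Red (25 uM)/HRP (250 mU/mL) in HBSS. 15 min preincubation plus 30 min after DTT, room temperature. Ex/Em 525/598 nm; 4-parameter Hill fit against DMSO and 10 uM DA3003.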

Phospholipid hydroperoxide glutathione peroxidase GPX4 (Homo sapiens), sequence (P36969 whole entry, looked up): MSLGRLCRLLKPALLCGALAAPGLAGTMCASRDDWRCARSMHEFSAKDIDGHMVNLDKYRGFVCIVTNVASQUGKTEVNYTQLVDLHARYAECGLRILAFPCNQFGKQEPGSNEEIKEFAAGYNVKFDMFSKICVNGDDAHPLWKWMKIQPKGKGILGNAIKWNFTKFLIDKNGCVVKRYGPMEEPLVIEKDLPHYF
Glutathione peroxidase 1 (Homo sapiens), sequence (P07203 whole entry, looked up): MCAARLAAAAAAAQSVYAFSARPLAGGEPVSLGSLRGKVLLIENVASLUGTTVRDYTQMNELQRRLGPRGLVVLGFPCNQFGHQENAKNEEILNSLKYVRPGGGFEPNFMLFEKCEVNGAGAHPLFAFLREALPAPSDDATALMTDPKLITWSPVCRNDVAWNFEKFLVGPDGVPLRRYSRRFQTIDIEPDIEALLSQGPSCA

Compound | Potency [1] | Potency [2] | Potency [3] | Potency [4] | Potency [5] | activity change, negative = inhibition [3] | activity, negative = inhibition [4] | redox activity (% of DA3003) [5]
Cn1c(CO)c(-c2ccccc2)c2cc([N+](=O)[O-])ccc21 | inactive | inactive | inactive | inactive | inactive | – | – | –
NC(N)=N/N=C/c1ccccc1Cl | inactive | inactive | inactive | inactive | inactive | – | – | –
C[C@@H]1CC[C@@]23CC[C@]4(C)[C@@](C=CC5[C@@]6(C)CC[C@H](O)C(C)(C)C6CC[C@]54C)(OC2=O)C3[C@H]1C (stereo not given in full) | inactive | inactive | inactive | inactive | inactive | – | – | –
COc1c(C)cc(NC(=O)c2nn(Cc3ccc(F)cc3)c3c2CN(C(=O)c2ccc[nH]2)C[C@]3(C)C(N)=O)cc1C | inactive | inactive | – | – | – | 2.65% [at 11.6 µM] | 0.489% [at 11.6 µM] | 7.9% [at 11.5 µM]
COc1ccc(N2CCN(C(=O)c3cc4c(s3)-c3ccccc3S(=O)(=O)C4)CC2)cc1 | inactive | inactive | inactive | inactive | inactive | – | – | –
Cc1[nH]c(/C=C2\C(=O)Nc3ccc(F)cc32)c(C)c1C(=O)NCCN1CCCC1 | inactive | inactive | inactive | inactive | inactive | – | – | –
O=c1ccc2ccc(OCCCCN3CCN(c4cccc5sccc45)CC3)cc2[nH]1 | inactive | inactive | inactive | inactive | inactive | – | – | –
Cc1ccc(N2CCN(CCC3NC(=O)c4ccccc43)CC2)cc1C (stereo not given) | inactive | inactive | inactive | inactive | inactive | – | – | –
Cc1cc(-c2nc(-c3ccc(OC(F)(F)F)cc3)no2)nn1Cc1ccnc(N2CCN(C3CC3)CC2)c1 | inactive | inactive | inactive | inactive | inactive | – | – | –
CC(=O)OC[C@]12[C@H](OC(C)=O)[C@H](OC(=O)c3ccccc3)[C@@H]3[C@@H](OC(C)=O)[C@]1(OC3(C)C)[C@H](C)C[C@H](OC(C)=O)[C@@H]2OC(=O)c1ccccc1 | inactive | inactive | inactive | inactive | inactive | – | – | –
O=c1nc(-c2ccccn2)sc2ccccc12 | inactive | inactive | inactive | inactive | inactive | – | – | –
C=CS(=O)(=O)NC1CCN(C(=O)CNc2cc(I)c(Cl)cc2OC)CC1 | inactive | inactive | inactive | inactive | inactive | – | – | –
Cn1cc(C2=C(c3coc4ccccc34)C(=O)NC2=O)c2cc(Br)ccc21 | inactive | inactive | inactive | inactive | inactive | – | – | –
COC(C)(C)CCn1nc(Nc2c(C)cccc2C)c2cnc(Nc3ccc(OCCN4CCCC4)c(F)c3)nc21 | inactive | inactive | inactive | inactive | inactive | – | – | –
CC1(CO)CC(O)[C@]2(C(=O)O)CCC34CC3(C=CC3[C@]5(C)C(CC[C@]34C)C(C)(CO)[C@@H](O)[C@H](O)[C@@H]5O)C2C1 (stereo not given in full) | inactive | inactive | inactive | inactive | inactive | – | – | –
CC1CCCC[C@H]2C(=O)C=C[C@H](O)[C@@H]2CC(=O)O1 (stereo not given in full) | inactive | inactive | inactive | inactive | inactive | – | – | –
CN1CCN(C2=Nc3ccccc3Nc3ccc(OS(=O)(=O)C(F)(F)F)cc32)CC1 | inactive | inactive | inactive | inactive | inactive | – | – | –
C=C(C(=O)OC[C@H]1O[C@@H](OC(=O)/C=C/c2ccccc2)[C@H](O)[C@@H](O)[C@@H]1O)C(O)CO (stereo not given in full) | inactive | inactive | inactive | inactive | inactive | – | – | –
C=C1/C(=C/C=C2\CCC[C@]3(C)[C@@H]([C@H](C)/C=C/[C@@H](C)C(C)C)CC[C@@H]23)C[C@@H](O)C[C@@H]1O | inactive | inactive | inactive | inactive | inactive | – | – | –
COc1ccc(S(=O)(=O)Nc2c(C)cc(C)cc2C)cc1 | inactive | inactive | inactive | inactive | inactive | – | – | –
CCOc1ccc(CCNC(=O)c2cc3sc(Cl)cc3n2C)cc1OCC | inactive | inactive | inactive | inactive | inactive | – | – | –
COCc1c(Cl)ccc2c1CC[C@H]2c1ncc[nH]1 | inactive | inactive | inactive | inactive | inactive | – | – | –
CC[C@H](C)/C=C(C)/C=C/C1=CC2=C(Cl)C(=O)[C@](C)(O)[C@H](OC(C)=O)[C@H]2CO1 | inactive | inactive | inactive | inactive | inactive | – | – | –
CN(C)c1ccnc2sc3c(=O)n(N4CCCCCC4)cnc3c12 | inactive | inactive | inactive | inactive | inactive | – | – | –
O=C(c1cc(Cc2n[nH]c(=O)c3ccccc23)ccc1F)N1CCCNCC1 | inactive | inactive | inactive | inactive | inactive | – | – | –
OC1C=C2C3CN(Cc4cc5c(cc43)OCO5)C2CC1O (stereo not given) | inactive | inactive | inactive | inactive | inactive | – | – | –
CCOc1cn(-c2ccc(F)cc2C)nc1C(=O)Nc1ccc(Oc2ccnc3cc(OC)c(OC)cc23)c(F)c1 | inactive | inactive | inactive | inactive | inactive | – | – | –

Compound | Potency [1] | Potency [2] | Potency [3] | Potency [4] | Potency [5] | activity change, negative = inhibition [3] | activity, negative = inhibition [4] | redox activity (% of DA3003) [5]
Cc1c(NC(=O)c2cc3c(s2)CCCC3)cccc1-c1cn(C)c(=O)c(Nc2ccc(C3C(=O)N(C)CCN3C)cc2)n1 (stereo not given) | inactive | inactive | 4.78 µM (active) | inactive | inactive | – | – | –
C=C1C(=O)OC2/C=C(\C)CC/C=C(\C=O)C(OC)C(OC(=O)C(C)CC)C12 (stereo not given) | inactive | inactive | inactive | inactive | inactive | – | – | –
C[C@@H](NC(=O)C(=O)c1c[nH]c2ccc([N+](=O)[O-])cc12)c1ccccc1 | inactive | inactive | inactive | inactive | inactive | – | – | –
NC(=O)N1CCC(CC(=O)N2CCC(C3c4ncc(Br)cc4CCc4cc(Cl)cc(Br)c43)CC2)CC1 (stereo not given) | inactive | inactive | inactive | inactive | inactive | – | – | –
COc1cc2c(cc1OC(C)C)[C@H](c1ccc(Cl)cc1)N(c1ccc(N(C)CC3CCC(N4CCN(C)C(=O)C4)CC3)cc1)C(=O)C2 (stereo not given in full) | inactive | inactive | inactive | inactive | inactive | – | – | –
COc1cc(-c2cn(C3CCc4c(F)cccc4N(CC(F)(F)F)C3=O)nn2)ccc1-n1cnc(C)c1 (stereo not given) | inactive | inactive | inactive | inactive | inactive | – | – | –
Cc1cc(C)c(S(=O)(=O)n2cc(C)cc2C)c(C)c1 | inactive | inactive | inactive | inactive | inactive | – | – | –
COc1cc2c(c(OC)c1CC=C(C)C)C[C@H](c1ccc(O)c(CC=C(C)C)c1O)CO2 | inactive | inactive | inactive | inactive | inactive | – | – | –
C=C(C)[C@@H]1CC=C(COC(=O)NC(=O)c2ncn3c(=O)n(C)nnc23)CC1 | inactive | inactive | inactive | inactive | inactive | – | – | –
COc1cc2ncnc(Nc3ccc(O)c(Br)c3)c2cc1OC | inactive | inactive | inactive | inactive | inactive | – | – | –
CCn1c2ccccc2c2cc(Nc3ccnc(NCCCN4CCOCC4)n3)ccc21 | inactive | inactive | inactive | inactive | inactive | – | – | –
CN(C)[C@@H]1CCc2[nH]c3ccc(NC(=O)c4ccc(F)cc4)cc3c2C1 | inactive | inactive | inactive | inactive | inactive | – | – | –
CC[C@H](C(=O)Nc1ccccc1N1CCCC1)c1ccccc1 | inactive | inactive | inactive | inactive | inactive | – | – | –
N#Cc1cc(-c2ccnc(Nc3ccc(N4CCOCC4)cc3)n2)ccc1OC1CCOCC1 | inactive | inactive | inactive | inactive | inactive | – | – | –
CN(C)CCN(Cc1ccccc1)C(=O)c1cc(-c2ccc(F)cc2)n2nc(C(C)(C)C)cc2n1 | inactive | inactive | inactive | inactive | inactive | – | – | –
O=[N+]([O-])c1ccc(Oc2ccc3c(c2)CCC(c2ccccc2)O3)nc1 (stereo not given) | inactive | inactive | inactive | inactive | inactive | – | – | –
C=CC(=O)N1CCC[C@@H](n2nc(-c3cccc(C(=O)Nc4ccc(C(C)C)c(C)c4)c3)c3c(N)ncnc32)C1 | inactive | inactive | 6.75 µM (active) | inactive | inactive | – | – | –
O=C(Nc1cccc([N+](=O)[O-])c1)c1cccc(S(=O)(=O)N2CCCCCC2)c1 | inactive | inactive | inactive | inactive | inactive | – | – | –
CC(=O)[C@H]1CC[C@H]2[C@@H]3CC=C4C[C@@H](OS(=O)(=O)O)CC[C@]4(C)[C@H]3CC[C@]12C | inactive | inactive | inactive | inactive | inactive | – | – | –
CO[C@H]1C[C@@H]2CC[C@@H](C)[C@@](O)(O2)C(=O)C(=O)N2CCCC[C@H]2C(=O)O[C@H]([C@@H](C)C[C@@H]2CC[C@@H](O)[C@H](OC)C2)CC(=O)[C@H](C)/C=C(\C)[C@@H](O)[C@@H](OC)C(=O)[C@H](C)C[C@H](C)/C=C/C=C/C=C/1C | inactive | inactive | inactive | inactive | inactive | – | – | –
C=CCC1=C[C@]2(OC)[C@H](C)[C@@H](c3ccc4c(c3)OCO4)O[C@]2(OC)CC1=O | inactive | inactive | inactive | inactive | inactive | – | – | –
Cc1cc2c(N3CCCC3)nc(N3CCCC3)nc2n1C | inactive | inactive | inactive | inactive | 844 nM (active) | – | – | –
C=CC(=O)N1CCN(C(=O)CNc2cc(-c3ccccc3Cl)c(Cl)cc2OC)CC1 | inactive | inactive | inactive | inactive | inactive | – | – | –
C=C1CC2OC(=O)C(=C)C2C(O)/C=C(\C)CCC1O (stereo not given) | inactive | inactive | inactive | inactive | inactive | – | – | –
Cc1cn2c(n1)Cc1ccc(Cl)cc1C(c1ccc(N)cc1)=N2 | inactive | inactive | inactive | inactive | inactive | – | – | –
COc1cc(/C=C2\CCCN([C@@H](C)c3ccc(F)cc3)C2=O)ccc1-n1cnc(C)c1 | inactive | inactive | inactive | inactive | inactive | – | – | –
